Consider 35 compounds from PubChem BioAssay (NCI).

Where “and” joins values, the source holds several entries; their conditions need not be identical. Equal entries are not always repeated. The panel holds about 83,000 compounds, 20% with a hit somewhere; the sample as a whole holds those more often.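 How to read the values: 0–100, growth inhibition (40 = 60% inhibited); 0, no net growth; -100 to 0, cell death (-40 = 40% of starting cells died; -100 = all dead).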 A structure can be active in one record and inactive in another. Calls of active or inactive are those of the source.

In this assay the test system is SK-MEL-2 melanoma. The assay can be described thus: NCI-60 one-dose screen, 48 h (100 = growth as untreated, 0 = no growth, -100 = all killed). The conditions noted are these: 10 µM. As for the experimental part: Growth inhibition of the SK-MEL-2 human tumor cell line is measured as a screen for anti-cancer activity. Cells are grown in 96 well plates and exposed to the test compound for 48 hours. Compounds are tested at a single concentration, which is 10^-5 M for most compounds. The reported endpoint is percent growth (GI% or GIPRCNT), where numbers from 0 - 100% represent growth inhibition, and numbers from -100% - 0 represent cell death. For example, a value of 40 represents 60% growth inhibition. A value of 0 means no net growth occurred over the course of the experiment. A value of -40 indicates 40% of cells at the beginning of the experiment died by the end of the experiment. A value of -100 means all cells are dead at the end of the experiment.
NCI-60 Human Tumor Cell Lines Screen was performed using the standard one-dose NCI protocol, which is described in more detail at https://dtp.cancer.gov/discovery_development/nci-60/default.htm.
Compounds with GIPRCNT values below 10 were considered active. Activity score was based on GIPRCNT using the following formula: […]
Score is 0 for GIPRCNT values of 100 or above, 50 for GIPRCNT values of 0, and 100 for GIPRCNT values of -100.
With `O=C(CCCc1ccc(N(CCCl)CCCl)cc1)OCc1ccccc1`, the growth was 111% (inactive).

`C/C=C/CC(C)C(O)[C@H](NC(=O)[C@@H]1CCCN1C(=O)C(C)(C)NC(=O)CCCCCCCCC)C(=O)N[C@@](C)(CC)C(=O)N[C@@H](CCC(N)=O)C(=O)N[C@H](CCC(N)=O)C(=O)NC(C)(C)C(=O)NC(C)(C)C(=O)N[C@@H](CCC(N)=O)C(=O)N[C@H](CC(C)C)C(=O)N[C@H](CO)CC(C)C` (stereo not given in full): the growth was 13.2% (inactive) and 89.1% (inactive).

As for `CC1=C2C(=C[C@@](C)(C=O)[C@@H]2O)C(=O)[C@](C)(O)C12CC2`, the growth is -37.8% (active).

Regarding `COC(=O)[C@H]1[C@@H](O)[C@@]2(O)c3c(OC)cc(OC)cc3O[C@@]2(c2ccc(OC)cc2)[C@@H]1c1ccccc1`, the growth was -45.5% (active).

For `CCCCCCCCCC(=O)N[C@@](C)(CC)C(=O)N1CCC[C@H]1C(=O)N[C@@H](CC(C)C)C(=O)N[C@@](C)(CC)C(=O)N[C@@H](CCC(N)=O)C(=O)N[C@H](CCC(N)=O)C(=O)NC(C)(C)C(=O)NC(C)(C)C(=O)N[C@@H](CCC(N)=O)C(=O)N[C@H](CC(C)C)C(=O)N[C@H](CO)CC(C)C`, the growth was -90.7% (active) and -86% (active).

For `CC1=C[C@H]2O[C@@H]3C[C@H]4OC(=O)/C=C\C=C\[C@H]([C@@H](C)O)OCC[C@@H](C)[C@H](O)C(=O)OC[C@@]2(CC1)[C@]4(C)[C@]31CO1`, the growth is -53.2% (active).

Turning to `CC1=C(CN(O)C(N)=O)C2=C(C)C3(CC3)[C@@](C)(O)C(=O)C2=C1`, the growth is -47.8% (active).

Take `CC(C)(O)/C=C/C(=O)[C@](C)(O)[C@H]1[C@H](O)C[C@@]2(C)[C@H]3CC=C4[C@@H](C[C@H](O)C(=O)C4(C)C)[C@]3(C)C(=O)C[C@]12C`: the growth is -28.2% (active).

With `N#Cc1nc(-c2ccccc2)oc1N1CCC(S(=O)(=O)F)CC1`, the growth was 120% (inactive).

With `C/C=C\C(=O)O[C@@H]1CC2O[C@@H]3C=C(C)C(=O)C[C@]3(C)[C@]1(C)[C@]21CO1`, the growth is -43.2% (active).

For `CCC(C)[C@H]1C(=O)O[C@H](C(C)C)C(=O)N(C)[C@@H](C(C)C)C(=O)O[C@H](C(C)C)C(=O)N(C)[C@@H](C(C)C)C(=O)O[C@H](C(C)C)C(=O)N1C` (stereo not given in full), the growth was -2.6% (active).

Regarding `COc1cc(OC)c(S(=O)(=O)N(CCCl)CCCl)cc1C(=O)/C=C/c1ccc(Cl)cc1`, the growth is 93% (inactive).

On to `C=C1[C@@H](C)C2[C@H](Cc3ccccc3)NC(=O)[C@]23[C@H](OC(C)=O)/C=C/[C@@](C)(O)C(=O)[C@@H](C)C/C=C/[C@H]3[C@@H]1O` (stereo not given in full), for which the growth was 81.5% (inactive).

Consider `COc1cccc2c1cc([N+](=O)[O-])c1c(C(=O)O)cc3c(c12)OCO3`, for which the growth is 108% (inactive).

For the compound `N#Cc1c(-n2c(Br)c(Br)c3cc(Br)ccc32)[nH]c2c(Br)cc(Br)cc12`, the growth is -61.2% (active).

Turning to `COC1[C@@H]2C[C@H]3C(C)(C)O[C@@](C/C=C(/C)C(=O)O)(C2=O)[C@]32Oc3c(CC=C(C)C)c4c(c(O)c3C(=O)[C@H]12)C=CC(C)(C)O4` (stereo not given in full), the growth is -65.5% (active).

In the case of `COc1cc2c(cc1OC)[C@@H]1N(CC2)C(=O)c2ccccc2[C@@]1(C)C(=O)O`, the growth was 109% (inactive).

For the compound `COc1cc(C)c(-c2ccc(OC)c(=O)cc2C)c(OC)c1OC`, the growth is 0.162% (active) and 113% (inactive).

As for `CC1=C[C@H]2O[C@@H]3C[C@H]4OC(=O)/C=C\C=C\[C@H]([C@@H](C)O)OCC/C(C)=C/C(=O)OC[C@@]2(CC1)[C@]4(C)[C@]31CO1`, the growth is -61.1% (active).

For the compound `CC1=C[C@H]2O[C@@H]3C[C@@H](O)[C@](C)([C@@]2(C)CC1)[C@@]31CO1`, the growth is 22.6% (inactive).

Consider `NC1CCc2cc(O)c(O)cc2C1` (stereo not given), for which the growth was 97.7% (inactive).

For `COc1cc2c(O[C@@H]3OC[C@H](O)[C@H](O)[C@H]3O)c3c(c(-c4ccc5c(c4)OCO5)c2cc1OC)C(=O)OC3`, the growth was 49% (inactive).

For the compound `CC1=C2C(=O)[C@](C)(CO)C=C2C(=O)[C@](C)(O)C12CC2`, the growth was -35.6% (active).

On to `C/C=C/CC(C)C(O)[C@H](NC(=O)[C@@H]1CCCN1C(=O)C(C)(C)NC(=O)CCCCCCCCC)C(=O)N[C@@](C)(CC)C(=O)N[C@@H](CCC(N)=O)C(=O)N[C@H](CCC(N)=O)C(=O)NC(C)(C)C(=O)N[C@@](C)(CC)C(=O)N[C@@H](CCC(N)=O)C(=O)N[C@H](CC(C)C)C(=O)N[C@H](CO)CC(C)C` (stereo not given in full), for which the growth was 121% (inactive) and -72.1% (active).

`CC1=C(CN(O)C(N)=O)C2=C(C)C3(CC3)[C@](C)(O)C(=O)C2=C1`: the growth was -28.8% (active).

In the case of `CC(=O)O[C@@H]1C[C@H]2O[C@@H]3C=C(C)CC[C@]3(C)[C@]1(C)[C@]21CO1`, the growth was -3.89% (active).

As for `CN(CCF)/N=N/c1nc[nH]c1C(N)=O`, the growth is -20.9% (active).

Regarding `C/C=C/CC(C)C(O)[C@H](NC(=O)[C@@H]1CCCN1C(=O)C(C)(C)NC(=O)CCCCCCCCC)C(=O)NC(C)(C)C(=O)N[C@@H](CCC(N)=O)C(=O)N[C@H](CCC(N)=O)C(=O)NC(C)(C)C(=O)NC(C)(C)C(=O)N[C@@H](CCC(N)=O)C(=O)N[C@H](CC(C)C)C(=O)N[C@H](CO)CC(C)C` (stereo not given in full), the growth was -48.1% (active) and -31.4% (active).

For the compound `COc1cc2c(O[C@@H]3OC[C@H](OC(C)=O)[C@H](OC(C)=O)[C@H]3O)c3c(c(-c4ccc5c(c4)OCO5)c2cc1OC)C(=O)OC3`, the growth is -31.8% (active).

For the compound `CC(C)=CCc1c2c(c(O)c3c1O[C@]14C(=C[C@@H]5C[C@H]1C(C)(C)O[C@@]4(C/C=C(/C)C(=O)O)C5=O)C3=O)C=CC(C)(C)O2`, the growth is -75.2% (active).

In the case of `C/C=C/CC(C)C(O)[C@H](NC(=O)[C@@H]1CCCN1C(=O)C(C)(C)NC(=O)CCCCCCC)C(=O)N[C@@](C)(CC)C(=O)N[C@@H](CCC(N)=O)C(=O)N[C@H](CCC(N)=O)C(=O)NC(C)(C)C(=O)NC(C)(C)C(=O)N[C@@H](CCC(N)=O)C(=O)N[C@H](CC(C)C)C(=O)N[C@H](CO)CC(C)C` (stereo not given in full), the growth is 115% (inactive) and 34% (inactive).

For `CC(=O)O[C@@H]1[C@@H]2O[C@H]2[C@@](C)(O)C(=O)[C@@H](C)C/C=C/[C@H]2[C@@H]3O[C@]3(C)[C@@H](C)C3[C@H](Cc4ccccc4)NC(=O)[C@@]312` (stereo not given in full), the growth was 72.1% (inactive).

`CC1=C2C(=C[C@@](C)(COS(C)(=O)=O)[C@@H]2O)C(=O)[C@](C)(O)C12CC2`: the growth is -39.5% (active).

On to `C[C@@H]1CCC/C=C/[C@H]2C[C@@H](O)C[C@@H]2[C@@H](O)/C=C/C(=O)O1`, for which the growth was -38.9% (active).

Take `Cc1ccc(CNc2nc3ccc(OC/C(=C/F)CN)cc3o2)cn1`: the growth was 110% (inactive).
